From PubChem BioAssay
Values without a mark were called inactive. For part of these data: Entries with a potency or affinity are not part of this list. Active and inactive are the calls of the source. Unless noted, no rule for the calls is given here.

Key:
[1] = antimalarial activity against Dd2 strain (AID 2302;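 active = growth inhibition above 50% at the single 2 µM test dose, taken to imply half-maximal potency below 2 µM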;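 also: 0% = DMSO untreated growth and 100% = chloroquine plus artemisinin killed control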); conditions: P. falciparum Dd2 in RBCs, LDH growth readout, 72 h; at 2 µM; stronger effect = higher value
[2] = human hepatoma cell viability loss – ATP luminescence, cytotoxicity control for P. falciparum antimalarial project, primary screen (AID 2303;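 active = inhibition above 50%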;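 also: 0% = DMSO wells and 100% = digitonin-killed cells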); conditions: HepG2 viability, 24-48 h, at 10 µM, stronger effect = higher value
[3] = biological target: L-lactate dehydrogenase (Plasmodium falciparum (isolate CDC / Honduras)) (UniProt Q27743); test: PfLDH activity inhibition – cell lysate, 3D7 strain, counter-screen for P. falciparum growth inhibition project (AID 2304);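 also: 0% = vehicle and 100% = reference inhibitor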; conditions: P. falciparum 3D7 crude extract, LDH APAD/NBT absorbance; at 2 µM; stronger effect = higher value
[4] = inhibition of 3D7 malaria parasite growth – strain 3D7 (AID 2306);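 also: 0% = DMSO wells and 100% = chloroquine plus artemisinin control wells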; conditions: P. falciparum 3D7 erythrocytic growth, LDH absorbance, 72 h; at 2 µM; stronger effect = higher value
[5] = biological target: Calcium-dependent protein kinase 1 (Plasmodium falciparum (isolate 3D7)) (UniProt P62344); test: PfCDPK1 kinase inhibitors, biochemical, TCAMS library (AID 1159585; cut-off not given, nearly all actives have IC50 up to about 0.98 µM;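 also: inhibitors leave more ATP so luminescence rises with inhibition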); conditions: recombinant PfCDPK1, Kinase-Glo ATP depletion luminescence
[6] = biological target: Plasmodium falciparum protein kinase 6 (PK6, PF3D7_1337100) (UniProt Q8IDW1); test: PfPK6 kinase inhibitors, biochemical, TCAMS library (AID 1159586); conditions: recombinant PfPK6, Kinase-Glo ATP depletion luminescence
[7] = biological target: Protein kinase 7 (PK7), Plasmodium falciparum 3D7 (PF3D7_0213400) (UniProt Q7YTF7); test: inhibition of Plasmodium PK7 catalytic activity – biochemical, TCAMS antimalarial set, Kinase-Glo luminescence (AID 1159587); conditions: recombinant PfPK7, Kinase-Glo ATP depletion luminescence
[8] = biological target: Calcium-dependent protein kinase 4 (Plasmodium falciparum (isolate 3D7)) (UniProt Q8IBS5); test: PfCDPK4 kinase inhibitors, biochemical, TCAMS library (AID 1159588; cut-off not given, nearly all actives have IC50 up to about 0.91 µM); conditions: recombinant PfCDPK4, Kinase-Glo ATP depletion luminescence
Calcium-dependent protein kinase 4 (Plasmodium falciparum (isolate 3D7)), sequence (Q8IBS5 whole entry, looked up): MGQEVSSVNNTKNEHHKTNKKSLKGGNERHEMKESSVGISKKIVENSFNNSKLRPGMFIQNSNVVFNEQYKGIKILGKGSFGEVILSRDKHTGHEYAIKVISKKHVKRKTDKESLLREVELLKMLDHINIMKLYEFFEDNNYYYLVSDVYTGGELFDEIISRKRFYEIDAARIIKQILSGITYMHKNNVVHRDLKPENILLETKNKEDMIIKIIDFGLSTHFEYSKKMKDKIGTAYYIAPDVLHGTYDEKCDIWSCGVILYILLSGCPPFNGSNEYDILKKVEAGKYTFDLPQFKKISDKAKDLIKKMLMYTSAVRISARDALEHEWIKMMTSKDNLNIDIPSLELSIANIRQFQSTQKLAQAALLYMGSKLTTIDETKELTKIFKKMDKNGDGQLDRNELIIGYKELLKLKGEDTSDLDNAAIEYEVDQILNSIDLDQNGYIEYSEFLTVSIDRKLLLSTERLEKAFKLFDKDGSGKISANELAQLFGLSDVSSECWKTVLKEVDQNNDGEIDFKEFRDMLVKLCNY

Protein kinase 7 (PK7), Plasmodium falciparum 3D7 (PF3D7_0213400), sequence (Q7YTF7 1-343): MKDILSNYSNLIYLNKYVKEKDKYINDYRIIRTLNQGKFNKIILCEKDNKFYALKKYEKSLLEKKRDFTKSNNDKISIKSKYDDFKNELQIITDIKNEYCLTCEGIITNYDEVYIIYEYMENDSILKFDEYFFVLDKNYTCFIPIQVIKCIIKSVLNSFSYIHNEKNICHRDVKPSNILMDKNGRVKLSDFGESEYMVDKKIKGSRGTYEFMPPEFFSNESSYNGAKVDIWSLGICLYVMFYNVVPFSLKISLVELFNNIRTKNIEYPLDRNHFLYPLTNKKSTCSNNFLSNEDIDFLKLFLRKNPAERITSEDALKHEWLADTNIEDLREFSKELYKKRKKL
Plasmodium falciparum protein kinase 6 (PK6, PF3D7_1337100), sequence (Q8IDW1 1-305): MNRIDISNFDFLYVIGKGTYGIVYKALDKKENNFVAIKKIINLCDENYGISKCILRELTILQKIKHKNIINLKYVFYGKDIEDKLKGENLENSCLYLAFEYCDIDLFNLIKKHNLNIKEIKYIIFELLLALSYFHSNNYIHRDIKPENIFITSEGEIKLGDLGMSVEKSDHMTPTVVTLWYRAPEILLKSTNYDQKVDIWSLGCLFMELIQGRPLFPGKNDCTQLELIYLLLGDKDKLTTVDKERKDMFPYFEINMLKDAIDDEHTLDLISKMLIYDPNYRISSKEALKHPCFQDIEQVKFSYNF
Calcium-dependent protein kinase 1 (Plasmodium falciparum (isolate 3D7)), sequence (P62344 whole entry, looked up): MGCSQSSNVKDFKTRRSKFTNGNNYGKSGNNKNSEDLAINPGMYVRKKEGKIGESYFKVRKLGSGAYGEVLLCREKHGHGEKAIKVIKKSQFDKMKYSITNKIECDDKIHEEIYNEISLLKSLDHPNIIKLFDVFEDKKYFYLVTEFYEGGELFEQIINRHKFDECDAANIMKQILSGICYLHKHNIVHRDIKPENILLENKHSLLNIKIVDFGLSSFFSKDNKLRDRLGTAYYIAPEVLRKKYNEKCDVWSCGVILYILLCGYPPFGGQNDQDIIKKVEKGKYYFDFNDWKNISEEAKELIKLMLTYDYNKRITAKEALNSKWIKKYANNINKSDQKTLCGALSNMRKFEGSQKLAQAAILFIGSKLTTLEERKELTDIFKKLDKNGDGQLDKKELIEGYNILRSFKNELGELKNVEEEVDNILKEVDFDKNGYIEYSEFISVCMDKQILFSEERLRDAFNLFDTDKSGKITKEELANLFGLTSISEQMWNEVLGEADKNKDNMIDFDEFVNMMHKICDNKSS
L-lactate dehydrogenase (Plasmodium falciparum (isolate CDC / Honduras)), sequence (Q27743 whole entry, looked up): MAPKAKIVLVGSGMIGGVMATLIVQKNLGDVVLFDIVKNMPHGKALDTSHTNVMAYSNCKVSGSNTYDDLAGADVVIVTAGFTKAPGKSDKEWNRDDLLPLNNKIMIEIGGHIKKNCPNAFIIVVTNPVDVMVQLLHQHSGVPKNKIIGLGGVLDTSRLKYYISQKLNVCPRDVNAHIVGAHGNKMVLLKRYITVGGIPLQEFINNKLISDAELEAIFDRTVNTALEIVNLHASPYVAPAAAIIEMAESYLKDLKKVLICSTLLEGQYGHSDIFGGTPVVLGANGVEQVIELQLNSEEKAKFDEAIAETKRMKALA

Structure (SMILES)	growth inhibition [1]	inhibition [2]	inhibition [3] [%]	growth inhibition [4]	outcome [5]	outcome [6]	outcome [7]	outcome [8]
Cc1cccc2[nH]c(-c3ccc(-c4cccc(CN5CCCC(N)C5)c4)s3)nc12 (stereo not drawn)	94% (active)	17%	4	100% (active)	inactive	inactive	inactive	inactive
Cc1ccc2nc3sc(C(=O)NCCCN4CCC(N5CCCCC5)CC4)cc3cc2c1	71% (active)	11%	-5	103% (active)	inactive	inactive	inactive	inactive
O=C(/C=C/c1ccc(Cl)c(Cl)c1)NC1CCC(CN2CCC(c3nc4ccccc4n3CCCO)CC2)CC1 (stereo not drawn)	28%	28%	-5	99% (active)	inactive	inactive	inactive	inactive
O=C(Nc1nc2ccc(Cl)cc2s1)c1csnn1	99% (active)	15%	3	96% (active)	inactive	inactive	inactive	inactive
CC1CN(Cc2ccc(C#N)cc2)CCN1c1ccc(NC(=O)c2cccs2)cc1 (stereo not drawn)	89% (active)	8%	2	93% (active)	inactive	inactive	inactive	inactive
Cn1nc(-c2cccc(CN[C@@H]3CCc4ccc(O)cc43)c2)c2cnc(NC3CCCC3)nc21	76% (active)	6%	-2	100% (active)	inactive	inactive	inactive	inactive
O=c1[nH]c2c(cc1CNC1CCCCC1)c(-c1cccc(F)c1)nn2-c1ccccc1	89% (active)	6%	7	95% (active)	inactive	inactive	inactive	inactive
CN1CCCN(Cc2cccc(-c3ccc(NC(=O)c4cccc(C#N)c4)cc3)c2)CC1	96% (active)	27%	-6	102% (active)	inactive	inactive	inactive	inactive
Fc1ccc2nc(-c3ccc(-c4cccc(CN5CCN(CCN6CCOCC6)CC5)c4)cc3)[nH]c2c1	100% (active)	35%	4	101% (active)	inactive	inactive	inactive	inactive
COc1cc2c(cc1N1C[C@@H](C)N[C@@H](C)C1)N(C(=O)c1ccc(-c3ccc(-c4ncc[nH]4)cc3C)cc1)CC2	58% (active)	7%	-2	98% (active)	inactive	inactive	inactive	inactive
CN(Cc1cccc(O)c1)C1CCCN(c2cc(NC(=O)c3ccc(F)cc3)ccn2)C1 (stereo not drawn)	12%	8%	-2	91% (active)	inactive	inactive	inactive	inactive
O=C(Nc1cccc2ccccc12)N1CCC(NS(=O)(=O)c2cccc(C(F)(F)F)c2)CC1	1%	-5%	-1	95% (active)	inactive	inactive	inactive	inactive
CCCCc1ccc(-c2nc(NC(=O)Nc3nc(-c4ccccc4)[nH]c3C(=O)OCC)c(C(=O)OCC)[nH]2)cc1	26%	0%	-4	95% (active)	inactive	inactive	inactive	inactive
Oc1ccc(Cl)cc1-c1cc(C(F)(F)F)nc(-c2ccccc2)n1	92% (active)	20%	3	99% (active)	inactive	inactive	inactive	inactive
CCCCc1cc(NCC)nc(Nc2ccc(F)cc2)n1	56% (active)	33%	-1	98% (active)	inactive	inactive	inactive	inactive
O=C(NCCCCN1CCC(c2ccc3c(c2OCCN2CCCC2=O)CCCC3)CC1)c1ccc(-c2ccc(C(F)(F)F)cc2)cc1	1%	56% (active)	1	88% (active)	inactive	inactive	inactive	inactive
Cc1c(NC(=O)COc2ccc(Cl)cc2C(=O)c2cc(F)cc(C(F)(F)F)c2)ccc2ncsc12	18%	-2%	-2	86% (active)	inactive	inactive	inactive	inactive
COc1ccc(CNC(=O)Nc2cc3cc(-c4ccc(CN5CCCC5)cc4)ccc3n3c(C)nnc23)cc1	100% (active)	100% (active)	-3	101% (active)	inactive	inactive	inactive	inactive

Structure (SMILES)	growth inhibition [1]	inhibition [2]	inhibition [3] [%]	growth inhibition [4]	outcome [5]	outcome [6]	outcome [7]	outcome [8]
CCCCNC(=O)[C@H](CC1CCCCC1)NC(=O)c1ccc(O)c(-c2ccc(Cl)c(Cl)c2)c1	99% (active)	-9%	-1	98% (active)	inactive	inactive	inactive	inactive
C[C@@H](COc1ccccc1)NCC(O)c1ccc([N+](=O)[O-])c(OCc2ccccc2)c1 (stereo partly drawn)	64% (active)	5%	7	93% (active)	inactive	inactive	inactive	inactive
OCC1CCN(Cc2cccc(-c3ccc(-c4nc5ccc(F)cc5[nH]4)cc3)c2)CC1	86% (active)	11%	4	101% (active)	inactive	inactive	inactive	inactive
C[C@@H](NC(=O)NC(CCN1CCC2(CC1)CN(S(C)(=O)=O)c1ccccc12)c1ccc(Cl)c(Cl)c1)c1ccccc1 (stereo partly drawn)	88% (active)	15%	3	92% (active)	inactive	inactive	inactive	inactive
CC(C)C[C@H](NC(=O)c1ccc(F)cc1)C(=O)N[C@H](/C=N/NC(=O)c1ccccc1)CCc1ccccc1	61% (active)	1%	-2	92% (active)	inactive	inactive	inactive	inactive
CCNc1cc(C)nc(Nc2ccc(NC(=O)c3cccs3)cc2)n1	50% (active)	21%	0	101% (active)	inactive	inactive	inactive	inactive
COc1ccc(CCNC(=O)c2cc(C)ccc2O)cc1-c1ccc(C(C)(C)C)cc1	94% (active)	1%	-6	97% (active)	inactive	inactive	inactive	inactive
COc1ccc(-c2cccc(CNC3CCN(CC4Cn5c(=O)ccc6ccc(F)c4c65)CC3)c2)cc1 (stereo not drawn)	74% (active)	22%	0	101% (active)	inactive	inactive	inactive	inactive
Cc1cccc2[nH]c(-c3cccc(-c4cccc(C(=O)NCCN5CCCC5)c4)c3)nc12	75% (active)	21%	1	100% (active)	inactive	inactive	inactive	inactive
Cc1ccc(CN2CCN(c3cc4c(cc3Cl)CCN4C(=O)Cc3ccc(Cl)c(NC(=O)Nc4cccc(C#N)c4)c3)CC2)cc1	29%	3%	1	92% (active)	inactive	inactive	inactive	inactive
CC1CCCC(NC(=O)CCOc2ccccc2)C1 (stereo not drawn)	32%	-14%	-2	96% (active)	inactive	inactive	inactive	inactive
Oc1ccc(CCNc2nc(N/N=C/C=C/c3ccc(Cl)cc3)nc(N3CCNCC3)n2)cc1	52% (active)	17%	2	98% (active)	inactive	inactive	inactive	inactive
OCCCCCCNc1ccnc2[nH]c3ccc(I)cc3c12	61% (active)	27%	-4	100% (active)	inactive	inactive	inactive	inactive
COc1c(C2CCN(CCCCNC(=O)c3ccc(C)c(-c4ccc(C(F)(F)F)cc4)c3)CC2)ccc2c1CCCC2	79% (active)	76% (active)	-5	86% (active)	inactive	inactive	inactive	inactive
Cc1cc(CN2CCC(C(=O)Nc3ccc(-c4nc5ccccc5[nH]4)cc3)CC2)oc1C	9%	-7%	-4	95% (active)	inactive	inactive	inactive	inactive
CO/C(=C\C=C\c1cc2cc(Cl)c(Cl)cc2[nH]1)C(=O)NC1CCN(CCCc2ccccc2)CC1	75% (active)	59% (active)	0	93% (active)	inactive	inactive	inactive	inactive
NOCCCCOc1cc(Cl)c(Cl)cc1Cl	5%	6%	-2	92% (active)	inactive	inactive	inactive	inactive
CCOc1ccc2c(NN=Cc3ccccc3F)cc(C)nc2c1	77% (active)	-1%	-5	101% (active)	inactive	inactive	inactive	inactive
